Measurements reported in PubChem BioAssay (NCATS).
Results filed as inconclusive are left out. The source made the active and inactive calls. Unless noted, the call rests on the fitted dose curve; in most records, active means well fitted curve in the direction sought with a large enough effect; inconclusive means small, poorly fitted or top-dose-only effect, or another doubt; inactive means no such curve, though single readings can be large; an effect the other way counts as inactive or inconclusive.

Tests used:
[1] = HPAF-II 24hr Apoptosis Induction qHTS against the NCATS CANVASS Library (AID 1347356); further: 0% is about no effect
Procedure, shortened: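 Using an 11-point qHTS format, HPAF-II cells in DMEM/10% FBS received compounds for 24 h; doxorubicin titration as control. Caspase-3/7 activity quantified by DEVD-luciferase luminescence.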

[2] = HEK293 18hr Apoptosis Induction qHTS against the NCATS CANVASS Library (AID 1347357); further: 0% is about no effect
Procedure, shortened: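 HEK293 cells (500 per well, DMEM with 10% FBS) were treated with natural products, incubated 18 hours at 37 degrees C, then caspase-3/7 activity was read by Caspase-Glo luminescence after 15 min at room temperature.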

[3] = HPAF-II 12hr Apoptosis Induction qHTS against the NCATS CANVASS Library (AID 1347358); further: 0% is about no effect
Procedure, shortened: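 Twelve-hour compound exposure of HPAF-II cells in DMEM with 10% FBS, then luminescent Caspase-Glo 3/7 detection after 15 min at room temperature; doxorubicin control.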

[4] = HEK293 24hr Apoptosis Induction qHTS against the NCATS CANVASS Library (AID 1347359); further: 0% is about no effect
Procedure, shortened: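 HEK293 cells (500/well, DMEM + 10% FBS) were exposed to compounds in an 11-point series for 24 hours at 37 degrees C, then caspase-3/7 activity was read by Caspase-Glo DEVD luciferase luminescence after 15 min.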

[5] = HPAF-II 18hr Apoptosis Induction qHTS against the NCATS CANVASS Library (AID 1347360); further: 0% is about no effect
Procedure, shortened: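 HPAF-II cells (500/well, DMEM + 10% FBS) were exposed to compounds for 18 hours at 37 degrees C. Caspase-3/7 activity was then read by Caspase-Glo 3/7 luminescence after 15 min at room temperature.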

[6] = HEK293 12hr Apoptosis Induction qHTS against the NCATS CANVASS Library (AID 1347361); further: 0% is about no effect
Procedure, shortened: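 Read-out: Caspase-Glo 3/7 luminescence (DEVD substrate), 15 min RT. Preceded by 12 h compound exposure of HEK293, 500 cells/well, 11-pt qHTS titration; doxorubicin titration as control.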

[7] = biological target: Luciferin 4-monooxygenase (Photinus pyralis) (UniProt P08659); test: Firefly luciferase counterscreen qHTS: Assay Interference Panel against the NCATS CANVASS Library (AID 1347363); further: 0% is about no effect
Chain of Luciferin 4-monooxygenase (Photinus pyralis) (P08659 whole entry, looked up): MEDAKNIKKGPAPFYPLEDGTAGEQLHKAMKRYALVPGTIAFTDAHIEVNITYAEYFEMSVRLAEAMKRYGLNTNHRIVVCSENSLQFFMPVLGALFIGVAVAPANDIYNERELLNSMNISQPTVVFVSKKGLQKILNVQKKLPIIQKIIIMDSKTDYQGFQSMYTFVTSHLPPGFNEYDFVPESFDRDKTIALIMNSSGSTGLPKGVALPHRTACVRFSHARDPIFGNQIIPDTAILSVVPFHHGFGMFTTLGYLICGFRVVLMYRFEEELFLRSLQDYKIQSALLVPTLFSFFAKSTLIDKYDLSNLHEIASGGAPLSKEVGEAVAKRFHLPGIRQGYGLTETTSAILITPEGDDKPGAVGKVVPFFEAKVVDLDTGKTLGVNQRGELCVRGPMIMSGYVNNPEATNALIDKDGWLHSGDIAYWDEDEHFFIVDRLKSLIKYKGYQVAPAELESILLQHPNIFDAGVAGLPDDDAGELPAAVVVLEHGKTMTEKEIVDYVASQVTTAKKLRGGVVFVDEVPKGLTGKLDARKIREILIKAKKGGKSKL
Procedure, shortened: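 Purified P. pyralis luciferase was added to compounds (11-point series) preincubated 15 min at room temperature with substrate containing 0.013 mM D-luciferin and 0.013 mM ATP; luminescence was read after 5 min.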

[8] = 10-beta competent E. coli microbial cell viability qHTS against the NCATS CANVASS Library (AID 1347376); further: 0% is about no effect
Procedure, shortened: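 Overnight 37C exposure of 10-beta E. coli (0.2 OD) to an 11-point concentration series; ATP-based luminescence after 20 min room-temperature reagent incubation; daunomycin as control.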

[9] = Inflammasome Signaling qHTS Counterscreen: IL-1-beta AlphaLISA counterscreen against the NCATS CANVASS Library (AID 1347381);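 further: cell-free check with purified IL-1β in medium and no THP-1 cells; 0% is about no effect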
Procedure, shortened: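 Here, no cellular stimulation occurs; compounds in an 11-point series meet 4 pg purified IL-1-beta directly. Bead-based AlphaLISA detection follows (1 h acceptor/antibody, then 30 min donor, dark, room temperature), with excitation at 680 nm.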

[10] = Cytotoxicity qHTS for assessment of Hepg2 cells membrane integrity screened against the NCATS CANVASS Library (AID 1347387)
Procedure, shortened: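 Membrane damage in HepG2 monolayers was estimated from released LDH, measured with CytoTox-ONE (ex 560/em 590 nm), after 5 hr treatment across 0.59 nM - 46 uM final.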

[11] = qHTS for activators of dead-cell proteases activity screened against the NCATS CANVASS Library (AID 1347392);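 further: luminescence from protease leaking out of membrane-damaged cells cleaving impermeant substrate; 0% is about no effect; rising signal means more cytotoxicity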
Procedure, shortened: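 Cytotoxicity in HepG2 cells was assessed by released protease cleaving AAF-aminoluciferin, with luminescence as signal. Exposure lasted 5 h at 37C across an 11-point series.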

[12] = qHTS to identify inhibitors of the type 1 interferon - major histocompatibility complex class I in skeletal muscle: primary screen against the NCATS Mechanism Interrogation Plate v5.0 (MIPE) Libary (AID 1347411); further: nearly all actives have a fitted effect of over 65% in size; further: potency means the concentration at half of the fitted maximal effect;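 on activity change, negative = inhibition: plate controls were vehicle for no effect and reference inhibitor for full effect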
Procedure, shortened: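 IFN-beta-driven (4 ng/ml) HLA-B-HiBit expression in CRISPR-tagged C25cl48 myoblasts; compounds 11-pt, 1:3, max 46 uM, 24 hr exposure; lytic NanoLuc complementation luminescence.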

[13] = Primary qHTS for inhibitors of nuclear receptor binding SET domain protein 2 (NSD2) in an isogenic RCH-ACV NSD2 p.E1099K mutant (9B) (AID 1645876); further: potency means the concentration at half of the fitted maximal effect; nearly all actives have a fitted effect of over 70% in size
[14] = Primary qHTS for inhibitors of nuclear receptor binding SET domain protein 2 (NSD2) in an RCH-ACV wild type WT cells (2C) (AID 1645877); further: potency means the concentration at half of the fitted maximal effect; nearly all actives have a fitted effect of over 70% in size
[15] = biological target: Glutathione peroxidase 1 (Homo sapiens) (UniProt P07203); test: Primary qHTS Assay for Inhibitors of Recombinant Selenoprotein Glutathione Peroxidase 1 (GPX1) (AID 1845191); further: nearly all actives have a fitted effect of over 65% in size
Chain of Glutathione peroxidase 1 (Homo sapiens) (P07203 whole entry, looked up): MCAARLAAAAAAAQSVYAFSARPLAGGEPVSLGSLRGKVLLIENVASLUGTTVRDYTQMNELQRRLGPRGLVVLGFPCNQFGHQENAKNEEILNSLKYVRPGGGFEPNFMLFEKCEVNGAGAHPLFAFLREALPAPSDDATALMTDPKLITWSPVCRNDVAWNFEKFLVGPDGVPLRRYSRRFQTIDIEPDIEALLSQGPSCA
Procedure, shortened: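 GPX1 10 nM, GR 100 nM, GSH 1 mM, NADPH 0.5 mM, CHP 0.5 mM (final). 30-min cpd preincubation, RT. Ex340/Em450 read t=0, t=15 min.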

[16] = biological target: Phospholipid hydroperoxide glutathione peroxidase GPX4 (Homo sapiens) (UniProt P36969); test: Primary qHTS Assay for Inhibitors of Recombinant Selenoprotein Glutathione Peroxidase 4 (GPX4) (AID 1845192); settings: outcome: dose series up to 50 µM unless noted; further: on the % scale 0 is the no-effect control and ±100 the full control effect; nearly all actives have a fitted effect of over 65% in size
Chain of Phospholipid hydroperoxide glutathione peroxidase GPX4 (Homo sapiens) (P36969 whole entry, looked up): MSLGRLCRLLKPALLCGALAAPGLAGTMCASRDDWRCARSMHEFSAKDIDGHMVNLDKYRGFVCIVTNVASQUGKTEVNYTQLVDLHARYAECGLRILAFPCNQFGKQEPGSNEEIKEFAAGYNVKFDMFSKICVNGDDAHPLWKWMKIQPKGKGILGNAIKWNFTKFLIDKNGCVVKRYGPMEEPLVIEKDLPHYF
Procedure, shortened: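 qHTS, GR-coupled: GPX4 200 nM + cpd 30 min RT → GSH 1 mM, NADPH 0.5 mM, GR 100 nM → CHP 0.5 mM start; fluor 340/450 at t0 and t15 min; no-enzyme wells as control.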

[17] = qHTS drug screen for cell cycle checkpoint inhibitors in PARPi-resistant BRCA-mutant ovarian cancer cell lines. (AID 1963452; calls by dose curve; further: potency means the concentration at half of the fitted maximal effect); settings: PEO1/OlaR viability, CellTiter-Glo luminescence, 96 h; for Z-AUC: stronger effect = lower value
Procedure, shortened: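 PEO1, PEO4 and PEO1/OlaR ovarian cancer cells, 600 per well, exposed 96 h at 37C to a dilution series. Viability read by CellTiter-Glo luminescence, normalized to DMSO and empty wells; activity summarized as Z-AUC.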

[18] = qHTS assay to identify inhibitors of the type 1 interferon - major histocompatibility complex class I in skeletal muscle: Counter screen cell viability and HiBit confirmation (AID 1347412); settings: iHSKM muscle cells + IFN-b, HiBiT or CellTiter-Glo, 24 h; for activity change, negative = inhibition: at 45.9 µM (top of the series); further: potency means the concentration at half of the fitted maximal effect; on activity change, negative = inhibition: on the % scale 0 is the no-effect control and ±100 the full control effect; on all read-outs here: nearly all actives have a fitted effect of over 60% in size
Procedure, shortened: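 HLA-B*08:01–HiBiT knock-in immortalized human myoblasts (C25cl48) stimulated with 4.0 ng/ml human IFN-beta and dosed with compound in a 12-point 1:3 titration (top final 46 uM). After 24 hrs at 37 C, HiBiT lytic luminescence or CellTiter Glo ATP read out.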

[19] = DH5-alpha competent E. coli microbial cell viability qHTS against the NCATS CANVASS Library (AID 1347377); settings: outcome: dose series up to 46.1 µM unless noted
Procedure, shortened: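 Overnight incubation at 37C, 5% CO2 of E. coli DH5-alpha (diluted to 0.2 OD) with compounds precedes BacTiter-Glo addition. Luminescence, acquired after 20 min at room temperature, reflects viable-cell ATP.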

[20] = Redox Reaction Profiling qHTS: Assay Interference Panel against the NCATS CANVASS Library (AID 1347401);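 further: 100% = activation by 2 µM chloranil control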
Procedure, shortened: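 Quantitative HTS over an 11-point series was run in HEPES pH 7.3 with 50 mM NaCl, 200 uM DTT and 5 uM resazurin. Initial and 15-min resorufin fluorescence readings were taken.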

[21] = measured here: PEO1 parental Z-AUC

CC1=C(C)C(=O)OC(C(C)C2(O)CCC3C4C5OC5C5(O)CC=CC(=O)C5(C)C4CCC32C)C1 (configuration not stated)
inactive: outcome [1] | Potency [2] | Potency [3] | Potency [4] | Potency [5] | outcome [6] | Potency [7] | outcome [8] | outcome [9] | outcome [10] | Potency [11]

O=C(/C=C/c1ccc(CN(CCO)CCc2c[nH]c3ccccc23)cc1)NO
inactive: Potency [15] | Potency [16] | activity change, negative = inhibition ([18]; Viability) -12.6%
active: Potency [12] 0.186 µM | Potency [13] 0.132 µM | Potency [14] 0.132 µM | Potency [17] 0.174 µM | Potency ([18]; HiBiT) 0.198 µM
-1.27: Z-AUC ([17]; measured here: PEO4 Z-AUC)
-1.35: Z-AUC [17, 21]

COc1cc2c3c(n(CCCNCCO)c(=O)c2cc1OC)-c1cc2c(cc1C3=O)OCO2
-1.56: Z-AUC ([17]; measured here: PEO4 Z-AUC)
inactive: Potency [15] | Potency [16] | activity change, negative = inhibition ([18]; HiBiT) -14.1% | activity change, negative = inhibition ([18]; Viability) -9.73%
active: Potency [12] 5.87 µM | Potency [13] 0.0263 µM | Potency [14] 0.0295 µM | Potency [17] 0.0078 µM
-2.45: Z-AUC [17, 21]

CN1CCc2cc3c(c4c2C1(C)C(=O)c1cc(O)ccc1-4)OCO3 (configuration not stated)
inactive: outcome [1] | Potency [2] | Potency [3] | Potency [4] | Potency [5] | outcome [6] | Potency [7] | outcome [8] | outcome [19] | outcome [9] | outcome [10] | Potency [11] | Potency [20]

C/C(=C\[C@@H](C)CC/C=C/CC/C=C/C(=O)O)[C@H](O)[C@H](C)C(=O)CCCC1CC(=O)NC(=O)C1
inactive: outcome [1] | Potency [2] | Potency [3] | Potency [4] | Potency [5] | outcome [6] | Potency [7] | outcome [8] | outcome [19] | outcome [9] | outcome [10] | Potency [11]

O=C(/C=C/C#Cc1cccc(NS(=O)(=O)c2ccccc2)c1)NO
active: Potency [12] 2.55 µM | Potency [13] 0.456 µM | Potency [14] 0.574 µM | Potency ([18]; HiBiT) 6.25 µM
-0.336: Z-AUC [17, 21]
inactive: Potency [15] | Potency [16] | Z-AUC [17] -0.732 | activity change, negative = inhibition ([18]; Viability) -1.87%
-0.647: Z-AUC ([17]; measured here: PEO4 Z-AUC)

CN[C@@H](C)C(=O)N[C@@H]1C(=O)N(Cc2c(C)ccc3ccccc23)c2ccc(C#N)cc2N(C(C)=O)[C@H]1C
inactive: Potency [12]

Cc1ccc(NC(=O)NCc2ccc3c(c2)CN(C2CCC(=O)NC2=O)C3=O)cc1Cl (configuration not stated)
inactive: Potency [15] | Potency [16] | Z-AUC [17] -3.37 | activity change, negative = inhibition ([18]; Viability) -11.6%
-3.45: Z-AUC ([17]; measured here: PEO4 Z-AUC)
active: Potency [12] 0.0147 µM | Potency [13] 0.0015 µM | Potency [14] 0.0012 µM | Potency ([18]; HiBiT) 0.0079 µM
-3.53: Z-AUC [17, 21]
